# Reference: PubChem BioAssay (NCATS)
# Records with an inconclusive call do not appear. Where a call stands in place of a potency, no number is given. Calls of active or inactive are those of the source. Unless noted, the call rests on the fitted dose curve.
# Assays:
# [1] = qHTS profiling of the MIPE4 collection as inhibitors of Plasmodium falciparum (3D7) proliferation (AID 743344; call rule not given here); details: P. falciparum 3D7 in erythrocytes, SYBR Green DNA fluorescence, 72 h; at 28.5 µM unless noted
# Outline: (§1)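 Erythrocytes infected with P. falciparum (0.3% parasitemia, 2.5% hematocrit) incubated with compounds 72 h at 37 C, 5% CO2. Lysis with saponin/Triton buffer containing SYBR Green I, overnight at room temperature in the dark; DNA fluorescence (485/535 nm) normalised to 0.29 uM artemisinin and DMSO.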
# [2] = qHTS profiling of the MIPE4 collection as inhibitors of Plasmodium falciparum (DD2) proliferation (AID 743345; call rule not given here); details: P. falciparum Dd2 in erythrocytes, SYBR Green DNA, 72 h; at 28.5 µM unless noted
# Outline: as §1
# [3] = qHTS profiling of the MIPE4 collection as inhibitors of Plasmodium falciparum (DD2) proliferation (Rep 2) (AID 743346; call rule not given here); details: P. falciparum Dd2 in erythrocytes, SYBR Green DNA, 72 h; at 28.5 µM unless noted
# Outline: as §1
# [4] = qHTS for Inhibitors of the Functional Ribonucleoprotein Complex (vRNP) of Lassa (LASV) Arenavirus: LASV Primary Screen - GLuc reporter signal (AID 1347082; calls by dose curve; tested in HEK293 reporter line; further: nearly all actives have a fitted effect of over 60% in size; further: potency means the concentration at half of the fitted maximal effect)
# [5] = qHTS for Inhibitors of the Functional Ribonucleoprotein Complex (vRNP) of Lassa (LASV) Arenavirus: Viability assay - alamar blue signal for LASV Primary Screen (AID 1347083; calls by dose curve; tested in HEK293 reporter line; further: nearly all actives have a fitted effect of over 80% in size; further: potency means the concentration at half of the fitted maximal effect)
# [6] = biological target: Nucleoprotein (Lymphocytic choriomeningitis virus (strain Armstrong)) (UniProt P09992); assay: qHTS for Inhibitors of the Functional Ribonucleoprotein Complex (vRNP) of Lymphocytic Choriomeningitis Arenaviruses (LCMV): LCMV Primary Screen - GLuc reporter signal (AID 1347086); further: nearly all actives have a fitted effect of over 70% in size; further: potency means the concentration at half of the fitted maximal effect
# [7] = Cytotoxicity counterscreen for inhibitors of SARS-CoV-2 cell entry (AID 1645845); further: nearly all actives have a fitted effect of over 50% in size
# Outline: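 48 h compound treatment (after 1 h preincubation), HEK293-ACE2 cells, 37 C/5% CO2; ATP luminescence endpoint; normalized to cell wells and media blanks.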
# [8] = Primary qHTS to identify inhibitors of SARS-CoV-2 cell entry (AID 1645846); details: activity change, negative = inhibition: at 57.1 µM (top of the series) unless noted; further: nearly all actives have a fitted effect of over 45% in size; further: potency means the concentration at half of the fitted maximal effect
# Outline: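 Entry measured by luciferase signal 48 h after adding SARS-CoV-2-S pseudotyped MLV particles to HEK293-ACE2 cells preincubated 1 h with compounds. Normalisation: bald particles and spike particles.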
# [9] = tested on: CRL-7250; assay: qHTS assay to identify novel small-molecules to repurpose for Merkel cell carcinoma treatment (AID 1296009; active means well fitted inhibition curve with a large enough effect; further: nearly all actives have a fitted effect of over 60% in size); details: MCC and control cell lines, CellTiter-Glo viability, 72 h; series mostly up to 92 µM
# Outline: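 After compound transfer in DMSO, plates were kept 72 hr at 37 degree celsius. Luminescent ATP signal from CellTiter-Glo served as viability measure, normalized against DMSO and no-cell controls.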
# [10] = qHTS for Inhibitors of the Functional Ribonucleoprotein Complex (vRNP) of Lymphocytic Choriomeningitis Arenaviruses (LCMV): Viability assay - alamar blue signal for LCMV Primary Screen (AID 1347085; calls by dose curve; tested in HEK293 reporter line; further: potency means the concentration at half of the fitted maximal effect; nearly all actives have a fitted effect of over 80% in size)
# [11] = Confirmatory qHTS for activators (rescue) of SARS-CoV-2 Cytopathic Effect (CPE) (AID 1508606); further: potency means the concentration at half of the fitted maximal effect; nearly all actives have a fitted effect of over 70% in size
# [12] = Primary qHTS for inhibitors of SARS-S pseudo-typed particle cell entry (AID 1479145); further: nearly all actives have a fitted effect of over 45% in size
# [13] = Primary qHTS for Huh7 cytotoxicity: counterscreen for inhibitors of MERS-S pseudotyped particle cell entry (AID 1479147); details: outcome: dose series up to 57.1 µM unless noted
# [14] = Primary qHTS for inhibitors of MERS-S pseudo-typed particle cell entry (AID 1479149); further: nearly all actives have a fitted effect of over 60% in size
# [15] = Primary qHTS for Vero E6 cytotoxicity: counterscreen for inhibitors of SARS-S pseudo-typed particle cell entry (AID 1479150); details: outcome: dose series up to 57.1 µM unless noted
# Nucleoprotein (Lymphocytic choriomeningitis virus (strain Armstrong)), sequence (P09992 whole entry, looked up): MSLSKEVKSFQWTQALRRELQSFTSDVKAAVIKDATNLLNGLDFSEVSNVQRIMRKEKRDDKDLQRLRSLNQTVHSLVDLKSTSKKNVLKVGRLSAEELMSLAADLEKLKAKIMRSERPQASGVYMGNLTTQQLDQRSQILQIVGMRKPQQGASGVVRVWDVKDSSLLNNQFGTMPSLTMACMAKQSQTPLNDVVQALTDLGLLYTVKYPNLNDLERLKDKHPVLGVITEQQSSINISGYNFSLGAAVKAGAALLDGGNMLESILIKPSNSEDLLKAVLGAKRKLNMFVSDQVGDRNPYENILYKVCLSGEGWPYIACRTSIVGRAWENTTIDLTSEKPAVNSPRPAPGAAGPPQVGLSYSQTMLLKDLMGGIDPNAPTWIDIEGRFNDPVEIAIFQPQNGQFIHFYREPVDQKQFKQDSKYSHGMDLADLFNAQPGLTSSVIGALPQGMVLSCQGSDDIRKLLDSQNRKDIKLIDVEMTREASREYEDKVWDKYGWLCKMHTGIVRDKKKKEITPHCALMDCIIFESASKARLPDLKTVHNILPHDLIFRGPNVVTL
smiles,measurement,setting,value
NC1=N[C@H]2[C@H](CS[C@H]2CCCCC(=O)O)N1,"parasite growth, % of DMSO control",[1],88.8% [at 9.64 µM]
same,"parasite growth remaining, % of DMSO control (lower = more inhibition)",[2],94.1% [at 9.64 µM]
same,"parasite growth, % of control (lower = inhibition)",[3],82% [at 9.64 µM]
same,Potency,[4],inactive
same,Potency,[5],inactive
same,Potency,[6],inactive
same,Potency,[7],inactive
same,"activity change, negative = inhibition",[8],-19.4% [at 27.1 µM]
same,Potency,[9],inactive
Nc1ncnc2c1ncn2[C@@H]1O[C@H](CO)[C@@H](O)[C@@H]1O,Potency,[4],inactive
same,Potency,[5],inactive
same,Potency,[6],inactive
same,Potency,[7],inactive
same,Potency,[8],28.2 µM (active)
same,Potency,[9],inactive
CC[C@H](NC(=O)[C@H](C)NC)C(=O)N1C[C@@H](O)C[C@H]1Cc1c(-c2[nH]c3cc(F)ccc3c2C[C@H]2C[C@H](O)CN2C(=O)[C@H](CC)NC(=O)[C@H](C)NC)[nH]c2cc(F)ccc12,Potency,[5],6.85 µM (active)
same,Potency,[10],3.85 µM (active)
same,Potency,[6],7.69 µM (active)
same,Potency,[9],inactive
O=c1cc(-c2cccc3c2Sc2ccccc2S3)oc(N2CCOCC2)c1,Potency,[4],inactive
same,Potency,[6],inactive
same,Potency,[11],3.55 µM (active)
same,Potency,[9],inactive
CNC(=O)c1ccc(N2C(=S)N(c3cnc(C#N)c(C(F)(F)F)c3)C(=O)C23CCC3)cc1F,Potency,[4],21.7 µM (active)
same,Potency,[7],inactive
same,Potency,[9],inactive
COc1ccc([C@@H]2CC(=O)c3c(O)cc(O[C@@H]4O[C@H](CO[C@@H]5O[C@@H](C)[C@H](O)[C@@H](O)[C@@H]5O)[C@@H](O)[C@H](O)[C@@H]4O)cc3O2)cc1O,Potency,[4],inactive
same,Potency,[5],inactive
same,Potency,[6],inactive
same,Potency,[12],inactive
same,outcome,[13],inactive
same,Potency,[14],inactive
same,outcome,[15],inactive
same,Potency,[7],inactive
same,"activity change, negative = inhibition",[8],-5.46%
same,Potency,[9],inactive
